For 43 molecules, Potency results are on record in PubChem BioAssay (Tox21).

The target of the assay is Beta-2 adrenergic receptor (Homo sapiens) (UniProt P07550). Briefly: Adrenergic beta2 receptor (ADRB2) small molecule agonists, cell-based qHTS assay (AID 1963593). The essentials:
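CHO cells stably over-expressing ADRB2 were plated overnight at 37C, then dosed with compounds plus a stimulation mix containing 100uM IBMX and 25uM Ro-20-1724 for 0.5hr at room temperature. cAMP was measured by HTRF competition, 1hr.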

Inconclusive results are not listed. A call without a number means that no potency is given here. Activity calls are given as the source filed them. The call rests on the fitted dose curve.
Potency means the concentration at half of the fitted maximal effect.

Sequence of Beta-2 adrenergic receptor (Homo sapiens) (P07550 whole entry, looked up): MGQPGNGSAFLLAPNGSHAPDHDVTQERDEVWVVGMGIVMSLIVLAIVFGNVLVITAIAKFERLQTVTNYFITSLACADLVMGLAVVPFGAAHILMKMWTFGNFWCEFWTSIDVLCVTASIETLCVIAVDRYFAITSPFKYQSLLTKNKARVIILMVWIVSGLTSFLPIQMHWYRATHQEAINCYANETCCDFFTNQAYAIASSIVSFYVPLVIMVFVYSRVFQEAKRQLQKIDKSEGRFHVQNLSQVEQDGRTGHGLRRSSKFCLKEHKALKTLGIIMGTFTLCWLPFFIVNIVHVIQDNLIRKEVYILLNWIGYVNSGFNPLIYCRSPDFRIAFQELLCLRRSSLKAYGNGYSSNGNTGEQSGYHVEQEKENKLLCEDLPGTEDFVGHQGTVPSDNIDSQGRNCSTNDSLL

Take `CCCCCCCCCCCCCC(=O)OCC`: the Potency result was “inactive”. For `Cc1oc(-c2ccccc2)nc1CCOc1ccc(C[C@H](Nc2ccccc2C(=O)c2ccccc2)C(=O)O)cc1` the value was “inactive”; for `O=C1CCC(C2CCCCC2)CC1`, “inactive”. The entry for `CCOC(=O)C(Br)c1ccccc1` (stereo not drawn) is “inactive”; for `C=C/C(C)=C/C/C=C(\C)CCC=C(C)C` it is “inactive”. The entry for `CC(=O)N(CC(=O)N(C)C)c1ccccc1` is “inactive”. As to `CCN(C(=O)c1cc(C)cc(OC[C@H](C)Nc2ccncc2)c1)C(C)C`, the Potency entry is “inactive”. For `CCN(CC)CCOC(=O)C(Cc1cccc2ccccc12)CC1CCCO1` (stereo not drawn) the value was “inactive”; for `CCCCCCCC/C=C\CCCCCCCC(=O)OC[C@@H](O)[C@H]1OC[C@H](O)[C@H]1O`, “inactive”; for `CCO[Si](CCCCl)(OCC)OCC`, “inactive”.

Turning to `CCC(C(=O)OCCN1CCOC(c2ccccc2)C1C)c1ccccc1` (stereo not drawn), the Potency entry was “inactive”. For `CCCCCCCCCOC(C)=O` the value was “inactive”. The entry for `COc1cc(NS(=O)(=O)c2ccc(N)cc2)ncn1` is “inactive”; for `CCOC(=O)NNc1ccc(N(CC)CC(C)O)nn1` (stereo not drawn) it is “inactive”. In the case of `Oc1cc2ccccc2cc1O`, the Potency result was “inactive”. For `C#CC(O)CCCCC` (stereo not drawn) the value was “inactive”; for `NS(=O)(=O)c1cc(C(=O)NN2C[C@H]3[C@H]4CCC(C4)[C@H]3C2)ccc1Cl`, “inactive”.

Take `CN(C)Cc1ccccc1`: the Potency entry is “inactive”. The entry for `CC(C)C[C@H](NC(=O)OCC1c2ccccc2-c2ccccc21)C(=O)O` is “inactive”; for `CCc1cccc(CC)c1` it is “inactive”. For `CCCC[P+](C)(CCCC)CCCC` the value was “inactive”.

Turning to `CC(C)Oc1ccccc1O`, the Potency result is “inactive”. For `CN1CCN(N)CC1` the value was “inactive”; for `NC(=O)NS(=O)(=O)c1ccc(N)cc1`, “inactive”; for `C=C1CC[C@H](O)C/C1=C\C=C1/CCC[C@]2(C)[C@@H]([C@H](C)CCCC(C)C)CC[C@@H]12`, “inactive”. For `CN(C(=O)CCCOc1ccc2[nH]c(=O)ccc2c1)C1CCCCC1` the value was “inactive”; for `NNc1nc(-c2ccc([N+](=O)[O-])cc2)cs1`, “inactive”. Consider `C#CCN[C@@H]1CCc2ccccc21`, for which the Potency was 29.8 µM (active).

Consider `CCCCCCCCN1CCCC1=O`, for which the Potency entry is “inactive”.

`O=C(O)Cc1cn(-c2ccccc2)nc1-c1ccc(Cl)cc1`: the Potency result is “inactive”. For `CCCCC(CC)COC(=O)CCCCCCCCC(=O)OCC(CC)CCCC` (stereo not drawn) the value was “inactive”. Consider `C[C@H](CN1CCCC1)C(=O)c1ccc(C(F)(F)F)cc1`, for which the Potency entry was “inactive”. The entry for `O=C1OC(=O)C2C3C=CC(C3)C12` (stereo not drawn) is “inactive”; for `ClCCl` it is “inactive”.

Consider `CC(C)(C)C(=O)/C=C/c1ccc(Cl)cc1`, for which the Potency result was “inactive”. The entry for `CC(C)(C)C(=O)OCOC(=O)[C@@H]1N2C(=O)[C@@H](NC(=O)[C@H](N)c3ccccc3)[C@H]2SC1(C)C` is “inactive”; for `CC(=O)Nc1ccccc1C` it is “inactive”; for `CCCCCCCCCCCCCCCCOP(=O)([O-])OCC[N+](C)(C)C` it is “inactive”. The entry for `CCO[Si](CC)(OCC)OCC` is “inactive”; for `CC(=O)OC1CCC(C(C)(C)C)CC1` (stereo not drawn) it is “inactive”; for `C[C@]12CCC(=O)C=C1CC[C@@H]1[C@@H]2CC[C@@]2(C)[C@H]1CC[C@]2(O)C(=O)CO` it is “inactive”. For `C[N+]12CCC(CC1)C(OC(=O)C(O)(c1ccccc1)c1ccccc1)C2` (stereo not drawn) the value was “inactive”. `Cc1cccc2sc(N)nc12`: the Potency result is “inactive”.
